The full ranking holds about 35,000 sequences; the median of “fluorescence intensity (a.u.)” is about 10,000, and the highest 2% start at about 52,000. For the sample, the highest values were picked, then their nearest neighbours and some sequences at random.

This assay has as its target T1, OsWOX13 (Oryza sativa, UniProt Q5QMM3 1-267).
T1 sequence: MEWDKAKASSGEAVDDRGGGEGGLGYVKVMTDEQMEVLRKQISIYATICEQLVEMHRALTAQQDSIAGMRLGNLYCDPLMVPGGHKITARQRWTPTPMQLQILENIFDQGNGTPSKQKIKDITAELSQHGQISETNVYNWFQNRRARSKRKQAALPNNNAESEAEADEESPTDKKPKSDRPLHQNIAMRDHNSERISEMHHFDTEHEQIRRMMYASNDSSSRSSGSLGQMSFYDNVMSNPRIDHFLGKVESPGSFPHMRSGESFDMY
In words: protein-binding microarray (RPBM); PBS, 2% BSA, 51.3 ng/ul salmon testes DNA, 50 uM zinc acetate, 200 nM TF, 25 C, 1 h; high values mean tight binding. Conditions: protein: recombinant; tags: N-terminal polyhistidine and DsRed monomer fusion (pET32a); label: CyDye5-dUTP incorporated in the synthesized complementary strand; 3' TTTTT single-stranded linker to array surface; dsDNA, one strand shown. The gist of the method:
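The binding signal for each feature is its fluorescence intensity in arbitrary units. An Axon 4000B scanner was used to read a custom Agilent array that had been made double-stranded with Cy5-dUTP primer extension, blocked with 2% BSA, incubated at 25 °C for 1 h with 200 nM protein in PBS, 2% BSA, salmon testes DNA and 50 µM zinc acetate, and washed. The protein was an N-terminal polyhistidine–DsRed transcription factor fusion from E. coli BL21-CodonPlus, purified on Ni–NTA.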
“ACACTAATAGGTCATGTCCATTTCCATCCCATTTCCATTGCGGAGTCACCTAGTGCAG”: the binding signal was 7050 fluorescence intensity (a.u.).

“TTTTGATTTGCCACATTTGCAGTGGCATGGATCCAATTAACGGAGTCACCTAGTGCAG”: the binding signal was 15000 fluorescence intensity (a.u.).

On to “TTGGTTGGTTGGTTGATTGCTCGCGCCCCGCGCGGTTGCGCGGAGTCACCTAGTGCAG”, for which the binding signal was 6680 fluorescence intensity (a.u.).

As for “AATCAAATTGCCACTTAAATCTATTGCCTCAAGTGAACAGCGGAGTCACCTAGTGCAG”, the binding signal was 16100 fluorescence intensity (a.u.).

Regarding “TAATTAAATTGTCATATCACTTCTTAACTTATTGGACTAACGGAGTCACCTAGTGCAG”, the binding signal is 5280 fluorescence intensity (a.u.).

Take “TAGATAAATTACCCTAAAATCCTGTAAAACTTCTGCATTTCGGAGTCACCTAGTGCAG”: the binding signal is 3350 fluorescence intensity (a.u.).

For the sequence “ACGTTGATTAGTTAGTACTAACCTACTCCTACGTGTTAACCGGAGTCACCTAGTGCAG”, the binding signal was 30400 fluorescence intensity (a.u.).

Consider “GAAACGTGATTCAAATGATTATTCAGGTACAATAATCTTACGGAGTCACCTAGTGCAG”, for which the binding signal was 8070 fluorescence intensity (a.u.).

On to “TGCACCAATTTGATTGATACCAATTTGCTTTAATTTCGTCCGGAGTCACCTAGTGCAG”, for which the binding signal was 57200 fluorescence intensity (a.u.).

Turning to “TGGATTAATTTCTCCTCTTCTCTTCCTCCCGTTTATAATACGGAGTCACCTAGTGCAG”, the binding signal is 6370 fluorescence intensity (a.u.).

For the sequence “CCGAAATTTGTCTCTTAATCATATACCGCACTTTCTGCCACGGAGTCACCTAGTGCAG”, the binding signal was 16100 fluorescence intensity (a.u.).

For the sequence “AGTTATTGATAACATAAGCCTTAAAAGTTCGCCCTAACCTCGGAGTCACCTAGTGCAG”, the binding signal is 4600 fluorescence intensity (a.u.).

As to “CGAGATTGATTAGGACTCGGAATCGATCGGAGTCGGAGTACGGAGTCACCTAGTGCAG”, the binding signal was 54800 fluorescence intensity (a.u.).

Turning to “ATCTGATTCGTGATTAATTAGTAATTAATTAATCTTTACTCGGAGTCACCTAGTGCAG”, the binding signal was 61000 fluorescence intensity (a.u.).

“TTTTGTGATAGATTTTATATTAAATATATAGTTTTGTTTTCGGAGTCACCTAGTGCAG”: the binding signal is 23400 fluorescence intensity (a.u.).

On to “GACACTGGGTAAATTATTCAATTCTAACTAAATTATATGACGGAGTCACCTAGTGCAG”, for which the binding signal is 4590 fluorescence intensity (a.u.).

In the case of “TCCCAATTAAGTCAATCAGTAATAATAAATAATTATGAACCGGAGTCACCTAGTGCAG”, the binding signal is 32500 fluorescence intensity (a.u.).

In the case of “GCTAATACTTAATTAATCACGCGCTAATAGACCGCTCCGTCGGAGTCACCTAGTGCAG”, the binding signal is 24500 fluorescence intensity (a.u.).

Take “GTACTAGTATTATTGATTGATACACTTGTGATGTCATGCCCGGAGTCACCTAGTGCAG”: the binding signal was 30900 fluorescence intensity (a.u.).

Regarding “TTATGATTTAATTAGCGATTAATTATCCTAATTAGTGATTCGGAGTCACCTAGTGCAG”, the binding signal is 62200 fluorescence intensity (a.u.).

“TATTAAGTCTAATTAATCCATGATTAGCCTATGTGATGCTCGGAGTCACCTAGTGCAG”: the binding signal was 15300 fluorescence intensity (a.u.).

Turning to “CTTCAATAATTAATTTATATTGTACTAATATGTTTGTAAACGGAGTCACCTAGTGCAG”, the binding signal is 17900 fluorescence intensity (a.u.).

As for “ATACCTTATTGAAATATGATTGTTCGACTGGTTACTGAATCGGAGTCACCTAGTGCAG”, the binding signal is 19500 fluorescence intensity (a.u.).

Turning to “CGTAAACATCTGATGAGTACCTCACATGTTGAACATCTCCCGGAGTCACCTAGTGCAG”, the binding signal is 3900 fluorescence intensity (a.u.).

For “TTTATAACATTGTTAATTGATTAGGCATGCAATGCCATATCGGAGTCACCTAGTGCAG”, the binding signal was 32300 fluorescence intensity (a.u.).

For “CTTGCTGGTACCAATTAACATGGGTATGTTTAATTTGCTGCGGAGTCACCTAGTGCAG”, the binding signal was 3650 fluorescence intensity (a.u.).

As to “TTAAAATAATTGACAAGATAGATTAATATTTGGTATATCACGGAGTCACCTAGTGCAG”, the binding signal was 26400 fluorescence intensity (a.u.).

In the case of “TAATTTAATTTAATTACCTCCCTAATCACTCTCGCTCGCTCGGAGTCACCTAGTGCAG”, the binding signal was 46200 fluorescence intensity (a.u.).

With “GTGATTGGCGCGATCCGTGCGCTTGCCGTCTTGCCGGCGTCGGAGTCACCTAGTGCAG”, the binding signal is 30100 fluorescence intensity (a.u.).

As for “TTATACAAATTATACCTGTTAATTATTGTGATTGTTTGGTCGGAGTCACCTAGTGCAG”, the binding signal is 36800 fluorescence intensity (a.u.).

Turning to “GAGATTTGTTTGATGTATCAGGGTGTCACGTTGTCATGTTCGGAGTCACCTAGTGCAG”, the binding signal was 3440 fluorescence intensity (a.u.).

Turning to “CTTAATTTAGAGTTGATTTTGGAGTTTCTTTTATCGTAGTCGGAGTCACCTAGTGCAG”, the binding signal was 39500 fluorescence intensity (a.u.).

For “TTCTGTCAATTAGGTGGGTGACATGTGGATCCCACGATATCGGAGTCACCTAGTGCAG”, the binding signal is 13200 fluorescence intensity (a.u.).

As for “GTGTAATTACACTATAATTGCACTATAATTATATCTGTCACGGAGTCACCTAGTGCAG”, the binding signal was 61500 fluorescence intensity (a.u.).

Take “ATTAATTATCTAATTAATTAATTAGCCCATCTGCTTACTTCGGAGTCACCTAGTGCAG”: the binding signal is 65000 fluorescence intensity (a.u.).

As to “TGGGTCATTTATTGATTATTGTATTATTGTTCCTTATATTCGGAGTCACCTAGTGCAG”, the binding signal is 10300 fluorescence intensity (a.u.).

For the sequence “AATGATGATTGATGGGTCATGGCACAAGGACGCTAAACCGCGGAGTCACCTAGTGCAG”, the binding signal is 40700 fluorescence intensity (a.u.).

On to “AGATGGGAATCATTATCAATCTATCATCCTAAATATAAACCGGAGTCACCTAGTGCAG”, for which the binding signal was 4070 fluorescence intensity (a.u.).

With “TGTTTGATTATGTTCAATCATTGCAAATCATGTCATCTGTCGGAGTCACCTAGTGCAG”, the binding signal was 45900 fluorescence intensity (a.u.).

In the case of “TAATAATTTATTATGTGTATGTGTATGGCTAGGATACAGCCGGAGTCACCTAGTGCAG”, the binding signal was 16500 fluorescence intensity (a.u.).

On to “ATAATAATTGATAGGTAACCATGATTATCGATAAAACCATCGGAGTCACCTAGTGCAG”, for which the binding signal was 59000 fluorescence intensity (a.u.).

In the case of “CGCTTAATGACTTCACTTTGTCCTCGGATGATTTGCGTCCCGGAGTCACCTAGTGCAG”, the binding signal is 11700 fluorescence intensity (a.u.).
